# Earlier results, collected in PubChem BioAssay AID977611.
# Among all 3,900 compounds or so, about 3,900 (100%) were called active. No cut-off is given here; in the data, nearly all actives have Kd up to about 4200 µM. The set was probably picked from earlier hits. Some of the results follow. Numbered stars: 1 amine (or outer) side, 2 acyl side, 3 side chain; on linkers, the order of the positions; unused ones are H or OH. Square brackets hold non-standard residues; d marks the D form. Peptide text beside a SMILES is read from it. Lys(Me3) = C[N+](C)(C)CCCC[C@H](N)C(=O)O; Orn(CH(NH2)2) = NC(N)NCCC[C@H](N)C(=O)O; X2 = CNC(N)NCCC[C@H](N[*:1])C(=O)[*:2]
# Assay: PubChem AID 977611
# Conditions: PDB protein-ligand complexes, literature Kd
structure (smiles),measurement,setting,value
OC(C[n+]1cccc(-c2ccccc2)c1)([P+](O)(O)O)[P+](O)(O)O,Kd,"protein: Leshmaniasis major Farnesyl diphosphate synthase, PDB entry 4jzb",0.342 µM (active)
OC(C[n+]1cccc(F)c1)([P+](O)(O)O)[P+](O)(O)O,Kd,"protein: Leshmaniasis major Farnesyl diphosphate synthase, PDB entry 4k10",0.12 µM (active)
Oc1ccccc1CNc1cc(NCc2ccccc2O)ncn1,Kd,"protein: Caspase-6, PDB entry 4nbn",44 µM (active)
Cc1cccnc1NCc1ccccc1O,Kd,"protein: proCaspase-6, PDB entry 4nbk",136 µM (active)
C[C@@H]1OC[C@@H](O)[C@H](O)[C@@H]1O,Kd,"protein: PUTATIVE FUCOSE-BINDING LECTIN PROTEIN(R17A mutant), PDB entry 3zi8",2.2 µM (active)
C=C(CC[C@]12O[C@H](C(=O)O)[C@@](O)(C(=O)O)[C@](C(=O)O)(O1)[C@H](OC(=O)/C=C/[C@@H](C)C[C@@H](C)CC)[C@H]2O)[C@@H](OC(C)=O)[C@H](C)Cc1ccccc1,Kd,"protein: Dehydrosqualene synthase, PDB entry 3vje",0.0097 µM (active)
same,Kd,"protein: Squalene synthase, PDB entry 3vjc",0.0189 µM (active)
COc1ccc(CNC(=O)c2cc3c(cc2CN(C)Cc2cccc(OC)c2C(=O)O)OCO3)cc1,Kd,"protein: HIV integrase, PDB entry 4cjr",793 µM (active)
COc1ccc(CNC(=O)c2cc3ccccc3cc2CN(C)Cc2cccc(OC)c2C(=O)O)cc1,Kd,"protein: HIV integrase, PDB entry 4cig",214 µM (active)
C=CCN(Cc1ccccc1C(=O)NCc1ccc(OC)cc1)Cc1ccc2c(c1C(=O)O)OC[C@H](CCC(=O)O)O2,Kd,"protein: INTEGRASE, PDB entry 4ceb",1080 µM (active)
O=C(O)CCC(=O)C1=CC=C[C@@H](O)[C@@H]1C(=O)O,Kd,"protein: E. Coli 2-succinyl-6-hydroxy-2,4-cyclohexadiene-1-carboxylate synthase (MenH), PDB entry 4myd",28 µM (active)
Nc1ccc(C(=O)N[C@@H](C(=O)NO)c2ccc(-n3cccn3)cc2)cc1,Kd,"protein: M17 leucyl aminopeptidase A-M17, PDB entry 4r7m",0.011 µM (active)
COC(=O)N1CC[C@@H]2[C@H]1CCC[C@@]2(O)C#Cc1cccc(C)c1,Kd,"protein: Metabotropic glutamate receptor 5, Lysozyme, Metabotropic glutamate receptor 5 chimera, PDB entry 4oo9",0.00086 µM (active)
O=C(O)[C@@H]1O[C@@H](O)[C@H](OS(O)(O)O)[C@@H](O)[C@@H]1O[C@H]1O[C@H](COS(O)(O)O)[C@@H](O[C@@H]2O[C@@H](C(=O)O)[C@@H](O[C@H]3O[C@H](COS(O)(O)O)[C@@H](O[C@@H]4O[C@@H](C(=O)O)[C@@H](O[C@H]5O[C@H](COS(O)(O)O)[C@@H](O)[C@H](O)[C@H]5NS(O)(O)O)[C@H](O)[C@H]4OS(O)(O)O)[C@H](O)[C@H]3NS(O)(O)O)[C@H](O)[C@H]2OS(O)(O)O)[C@H](O)[C@H]1NS(O)(O)O,Kd,"protein: SONIC HEDGEHOG PROTEIN, PDB entry 4c4n",0.8 µM (active)
CO[C@@H]1O[C@@H](C(=O)O)[C@@H](O[C@H]2O[C@H](COS(O)(O)O)[C@@H](O)[C@H](OS(O)(O)O)[C@H]2NS(O)(O)O)[C@H](O)[C@H]1OS(O)(O)O,Kd,"protein: Fibroblast growth factor 2 FGF2, PDB entry 4oeg",9.01 µM (active)
CO[C@@H]1O[C@@H](C(=O)O)[C@@H](O[C@H]2O[C@H](COS(O)(O)O)[C@@H](O)[C@H](O)[C@H]2NS(O)(O)O)[C@H](O)[C@H]1OS(O)(O)O,Kd,"protein: Fibroblast growth factor 2 FGF2, PDB entry 4oef",17.5 µM (active)
CO[C@@H]1O[C@@H](C(=O)O)[C@@H](O[C@H]2O[C@H](CO)[C@@H](O)[C@H](OS(O)(O)O)[C@H]2NS(O)(O)O)[C@H](O)[C@H]1OS(O)(O)O,Kd,"protein: Fibroblast growth factor 2 FGF2, PDB entry 4oee",1.73 µM (active)
O=C(O)[C@H]1CCCN1C(=O)CCCCC(=O)N1CCC[C@@H]1C(=O)O,Kd,"protein: Serum Amyloid P Component, PDB entry 4avt",0.0088 µM (active)
CC(C)[C@@H]1NC(=O)[C@@H](NC(=O)[C@H](Cc2ccc(O)cc2)NC(=O)[C@@H]2CCCN2C(=O)[C@H](C)N)CSSC[C@@H](C(=O)O)NC(=O)[C@H](CO)NC(=O)[C@H](Cc2c[nH]c3ccccc23)NC(=O)[C@H](CO)NC(=O)CNC(=O)[C@H](CCCN=C(N)N)NC(=O)[C@H](Cc2ccc(O)cc2)NC1=O,Kd,"protein: Ephrin type-A receptor 4 EphA4 LBD, PDB entry 4w50",1.4 µM (active)
CC(C)[C@@H]1NC(=O)[C@@H](NC(=O)[C@H](Cc2ccc(O)cc2)NC(=O)[C@@H]2CCCN2C(=O)[C@H](C)N)CSSC[C@@H](C(N)=O)NC(=O)[C@H](CO)NC(=O)[C@H](Cc2c[nH]c3ccccc23)NC(=O)[C@H](CO)NC(=O)CCNC(=O)[C@H](CCCN=C(N)N)NC(=O)[C@H](Cc2ccc(O)cc2)NC1=O,Kd,"protein: Ephrin type-A receptor 4 EphA4 LBD, PDB entry 4w4z",0.03 µM (active)
CNC(N)NCCC[C@H](NC(=O)[C@H](C)N)C(=O)N[C@H](C(=O)N[C@@H](CCCC[N+](C)(C)C)C(=O)N[C@@H](CCC(N)=O)C(=O)N[C@H](C(=O)N[C@@H](C)C(=O)N[C@@H](CCCNC(N)N)C(=O)N[C@@H](CCCCN)C(=O)N[C@@H](C)C(=O)N[C@@H](C)C(=O)NCC(=O)O)[C@@H](C)O)[C@@H](C)O (stereo partly specified) (H-A[X2]T[Lys(Me3)]QTA[Orn(CH(NH2)2)]KAAG-OH),Kd,"protein: RAG2-PHD, PDB entry 2v85",34.6 µM (active)
